Experiments:
POU1 (OCT1 POU domain) = POU1 (OCT1 POU domain) (human, UniProt P14859 260-458); assay: EMSA-SELEX-seq; no BOB1; 20 mM Tris-HCl pH 7.6, 140 mM NaCl, 10% glycerol, 0.5 mM EDTA, 0.05% Triton X-100, 0.1 mg/mL BSA, 0.1 mg/mL poly(dI-dC), 5 mM DTT, room temperature, 20 min; high values mean tight binding; conditions: protein: recombinant; dsDNA, one strand shown
Summary of the method: (§1)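 In this selection, tagged POU-domain proteins from E. coli BL21, purified under denaturing conditions and renatured, were bound to a PCR-amplified double-stranded random 35-nt library with or without coactivator protein. Reactions held 30 ng protein, 300 ng library and, where used, 28 ng coactivator protein in 20 μL Tris–HCl pH 7.6 binding buffer for 20 min at RT. Complex bands were cut from native 6% PAGE, eluted and PCR-amplified over four rounds, then Illumina-sequenced, and binding preference is the percentage of sequenced 8-mers matching a motif pattern.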

POU2 (OCT2 POU domain) = target: T1, POU2 (OCT2 POU domain) (human, UniProt P09086 175-386); assay: as above; conditions: protein: recombinant; dsDNA, one strand shown
T1 sequence: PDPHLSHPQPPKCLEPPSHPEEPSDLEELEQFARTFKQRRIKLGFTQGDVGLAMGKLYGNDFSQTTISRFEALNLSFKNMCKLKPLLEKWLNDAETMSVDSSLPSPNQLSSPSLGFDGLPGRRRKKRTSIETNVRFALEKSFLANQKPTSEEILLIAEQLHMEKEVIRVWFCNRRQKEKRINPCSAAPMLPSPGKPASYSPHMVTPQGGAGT
Summary of the method: as §1

[1] = target: POU1 (OCT1 POU domain);BOB1 (OBF1, OCA-B) (human;human, UniProt P14859;Q16633 260-458;1-256, |); assay: EMSA-SELEX-seq; with BOB1 (ternary complex band); 20 mM Tris-HCl pH 7.6, 140 mM NaCl, 10% glycerol, 0.5 mM EDTA, 0.05% Triton X-100, 0.1 mg/mL BSA, 0.1 mg/mL poly(dI-dC), 5 mM DTT, room temperature, 20 min; high values mean tight binding; conditions: protein: recombinant;recombinant; copies: 1;1; dsDNA, one strand shown
Summary of the method: as §1

[2] = target: T2, POU2 (OCT2 POU domain);BOB1 (OBF1, OCA-B) (human;human, UniProt P09086;Q16633 175-386;1-256, |); assay: as above; conditions: protein: recombinant;recombinant; copies: 1;1; dsDNA, one strand shown
T2 sequence 1: T1 sequence
T2 sequence 2: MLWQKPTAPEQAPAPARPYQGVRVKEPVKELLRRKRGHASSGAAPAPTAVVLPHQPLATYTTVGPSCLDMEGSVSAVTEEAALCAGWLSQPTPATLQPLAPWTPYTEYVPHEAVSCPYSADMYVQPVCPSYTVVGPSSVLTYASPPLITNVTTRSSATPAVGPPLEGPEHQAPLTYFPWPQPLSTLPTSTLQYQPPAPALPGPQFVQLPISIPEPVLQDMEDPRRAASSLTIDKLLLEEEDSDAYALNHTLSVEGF
Summary of the method: as §1

Chain of POU1 (OCT1 POU domain) (P14859 260-458): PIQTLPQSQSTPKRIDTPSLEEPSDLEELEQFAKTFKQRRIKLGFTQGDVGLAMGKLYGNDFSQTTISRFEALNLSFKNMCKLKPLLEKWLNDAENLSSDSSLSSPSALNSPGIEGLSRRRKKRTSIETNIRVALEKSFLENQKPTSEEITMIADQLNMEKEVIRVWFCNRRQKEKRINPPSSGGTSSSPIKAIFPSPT

| Sequence | binding signal (POU1 (OCT1 POU domain)) | binding signal (POU2 (OCT2 POU domain)) | binding signal [1] | binding signal [2] |
| --- | --- | --- | --- | --- |
| AGGACAAT | 0.042 % of ANNNNAAN 8-mers | 0.0345 % of ANNNNAAN 8-mers | 0.0496 % of ANNNNAAN 8-mers | 0.0421 % of ANNNNAAN 8-mers |
| AGCCGAAC | 0.0133 % of ANNNNAAN 8-mers | 0.0161 % of ANNNNAAN 8-mers | 0.016 % of ANNNNAAN 8-mers | 0.014 % of ANNNNAAN 8-mers |
| AAGAAAAA | 0.0934 % of ANNNNAAN 8-mers | 0.0921 % of ANNNNAAN 8-mers | 0.105 % of ANNNNAAN 8-mers | 0.0669 % of ANNNNAAN 8-mers |
| ACACTAAT | 0.0568 % of ANNNNAAN 8-mers | 0.0811 % of ANNNNAAN 8-mers | 0.0316 % of ANNNNAAN 8-mers | 0.0438 % of ANNNNAAN 8-mers |
| AAATAAAC | 0.116 % of ANNNNAAN 8-mers | 0.119 % of ANNNNAAN 8-mers | 0.142 % of ANNNNAAN 8-mers | 0.13 % of ANNNNAAN 8-mers |
| ACTTTAAA | 0.0713 % of ANNNNAAN 8-mers | 0.0817 % of ANNNNAAN 8-mers | 0.0652 % of ANNNNAAN 8-mers | 0.0495 % of ANNNNAAN 8-mers |
| AGTAAAAT | 0.226 % of ANNNNAAN 8-mers | 0.179 % of ANNNNAAN 8-mers | 0.236 % of ANNNNAAN 8-mers | 0.148 % of ANNNNAAN 8-mers |
| ACGTCAAT | 0.0339 % of ANNNNAAN 8-mers | 0.0426 % of ANNNNAAN 8-mers | 0.0269 % of ANNNNAAN 8-mers | 0.0322 % of ANNNNAAN 8-mers |
| ATAGTAAA | 0.12 % of ANNNNAAN 8-mers | 0.115 % of ANNNNAAN 8-mers | 0.128 % of ANNNNAAN 8-mers | 0.106 % of ANNNNAAN 8-mers |
| AAGCTAAT | 0.0969 % of ANNNNAAN 8-mers | 0.136 % of ANNNNAAN 8-mers | 0.0527 % of ANNNNAAN 8-mers | 0.0644 % of ANNNNAAN 8-mers |
| AACGAAAG | 0.0313 % of ANNNNAAN 8-mers | 0.0328 % of ANNNNAAN 8-mers | 0.0328 % of ANNNNAAN 8-mers | 0.0264 % of ANNNNAAN 8-mers |
| ACGCGAAG | 0.0172 % of ANNNNAAN 8-mers | 0.0121 % of ANNNNAAN 8-mers | 0.0168 % of ANNNNAAN 8-mers | 0.0239 % of ANNNNAAN 8-mers |
| ATCAAAAG | 0.045 % of ANNNNAAN 8-mers | 0.0414 % of ANNNNAAN 8-mers | 0.0581 % of ANNNNAAN 8-mers | 0.0388 % of ANNNNAAN 8-mers |
| ACACCAAG | 0.0103 % of ANNNNAAN 8-mers | 0.0178 % of ANNNNAAN 8-mers | 0.0129 % of ANNNNAAN 8-mers | 0.0124 % of ANNNNAAN 8-mers |

From article PMC10812921, “Transcriptional Coactivator BOB1 (OBF1, OCA-B) Modulates the Specificity of DNA Recognition by the POU-Domain Factors OCT1 and OCT2 in a Monomeric Configuration”
